# Screening data deposited in PubChem by National Center for Advancing Translational Sciences (NCATS).
# The list is not random: actives were taken first. Their share in the collection is about 15%.
# ELG1 repair inh = qHTS screen for small molecules that inhibit ELG1-dependent DNA repair in human embryonic kidney (HEK293T) cells expressing luciferase-tagged ELG1; HEK293T ELG1-luciferase reporter, luminescence, 16 h; DNA damage induced by 5-fluorouridine; Potency, µM (highest dose often 46.1 µM), actives largely listed as inhibitors; 330,000 tested, 2.3% active; AID 504467, 2011; further: nearly all actives have a fitted effect of over 55% in size
#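 Overnight (16 hr) co-exposure of 2,000 cells/well to 5-fluorouridine and compound at 37 °C preceded detection. Luciferase was quantified via ONE-Glo luminescence; loss of signal denotes inhibition.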
# 12-LOX inh = Primary qHTS assay for inhibitors of human arachidonate 12S-lipoxygenase (ALOX12): Round 2 | Polyunsaturated fatty acid lipoxygenase ALOX12 (Homo sapiens), P18054 | purified 12hLO, xylenol orange hydroperoxide absorbance | Potency, µM (titrated, usually from 108 µM), actives largely listed as inhibitors | 580,000 tested, 1.1% active | AID 1671190, 2021
# Target sequence (P18054 whole entry, looked up): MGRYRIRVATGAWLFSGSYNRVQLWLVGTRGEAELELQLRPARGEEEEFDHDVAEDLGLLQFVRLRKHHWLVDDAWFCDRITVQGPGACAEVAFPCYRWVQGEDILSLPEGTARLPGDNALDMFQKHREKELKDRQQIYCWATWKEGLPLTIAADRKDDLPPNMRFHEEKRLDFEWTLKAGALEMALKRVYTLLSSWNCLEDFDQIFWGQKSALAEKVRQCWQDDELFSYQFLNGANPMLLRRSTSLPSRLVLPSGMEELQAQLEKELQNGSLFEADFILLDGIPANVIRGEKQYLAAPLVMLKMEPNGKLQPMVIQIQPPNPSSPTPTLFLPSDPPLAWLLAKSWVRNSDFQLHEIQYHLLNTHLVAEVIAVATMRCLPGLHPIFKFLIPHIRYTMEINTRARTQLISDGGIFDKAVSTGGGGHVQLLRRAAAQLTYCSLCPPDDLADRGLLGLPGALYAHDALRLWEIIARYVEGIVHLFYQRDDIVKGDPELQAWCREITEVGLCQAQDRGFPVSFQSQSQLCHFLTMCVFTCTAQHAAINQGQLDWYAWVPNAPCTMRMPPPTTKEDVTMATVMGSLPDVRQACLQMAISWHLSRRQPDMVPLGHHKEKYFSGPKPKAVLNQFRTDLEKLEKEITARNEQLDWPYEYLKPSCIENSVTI
#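 Purified human 12hLO at 150 nM in 25 mM Hepes, 0.01% Triton X-100, pH 7.0, preincubated 15 min at room temperature with compound. Reaction started with 40 uM arachidonic acid, 30 min at room temperature. Hydroperoxide measured by Fe-xylenol orange, 573/405 nm absorbance ratio.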
# TDP1 cell noCPT = qHTS for Inhibitors of human tyrosyl-DNA phosphodiesterase 1 (TDP1): qHTS in cells in absence of CPT | DT40 Tdp1-/- hTDP1 cells, no CPT, ATP luminescence, 48 h | Potency, µM (top dose mostly 46.2 µM), actives largely listed as inhibitors | 420,000 tested, 15% active | AID 686978, 2013; further: nearly all actives have a fitted effect of over 55% in size
#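 Chicken DT40 Tdp1-/- cells complemented with human TDP1, screened without camptothecin (DMSO vehicle only), 400 cells/well. Compounds pin-transferred, cells incubated at 37 °C for at least 48 hr. Growth read as ATP-dependent luminescence (CellTiter-Glo, 30 min at RT).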
# Gal4-VP16 FLuc = VP16 counterscreen qHTS for inhibitors of ROR gamma transcriptional activity. Drosophila S2 Gal4-VP16 UAS-luciferase, luminescence, 20 h. Potency, µM (top dose mostly 53.6 µM), actives largely listed as inhibitors. 310,000 tested, 3.5% active. AID 2546, 2010;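 further: Gal4-VP16 expression switched on by copper sulfate through the metallothionein promoter; nearly all actives have a fitted effect of over 50% in size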
# TDP1 cell CPT = qHTS for Inhibitors of human tyrosyl-DNA phosphodiesterase 1 (TDP1): qHTS in cells in presence of CPT | chicken DT40 Tdp1-/-;hTDP1 cells + 20 nM CPT, ATP luminescence, 48 h | Potency, µM (doses to about 46.2 µM), actives largely listed as inhibitors | 420,000 tested, 12% active | AID 686979, 2013; further: nearly all actives have a fitted effect of over 55% in size
#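 Chicken DT40 Tdp1-/- cells complemented with human TDP1, 400 cells/well, exposed to compounds plus 20 nM camptothecin for at least 48 h at 37 C; viability read as ATP content by CellTiter-Glo luminescence.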
# RORg inh = qHTS for inhibitors of ROR gamma transcriptional activity; Drosophila S2 Gal4-RORgamma UAS-luciferase reporter, 20 h; Potency, µM (titrated, usually from 53.6 µM), hits mostly inhibitors; 310,000 tested, 5.4% active; AID 2551, 2010; further: nearly all actives have a fitted effect of over 60% in size
#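 ROR gamma transcriptional activity was tracked as Gal4-UAS luciferase output in stably transfected Drosophila Schneider cells, with compound added 1 hr before 700 uM copper sulfate induction and a 20 hr ambient-temperature incubation.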
# Numbers stand for hits; - = inactive; ? = inconclusive; . = no result given; ! = not confirmed by another sample; [ ] = dose if it differs, or a comment. The call rests on the fitted dose curve; in most records, active means well fitted curve in the direction sought with a large enough effect; inconclusive means small, poorly fitted or top-dose-only effect, or another doubt; inactive means no such curve, though single readings can be large; an effect the other way counts as inactive or inconclusive.
SMILES,ELG1 repair inh,12-LOX inh,TDP1 cell noCPT,Gal4-VP16 FLuc,TDP1 cell CPT,RORg inh
Cc1ccc2nc(N/N=C/c3ccccc3F)nc(-c3ccccc3)c2c1,?,-,?,11.2µM,?,?
Cc1cc(C)n(CCC(=O)N2[C@@H]3CC[C@H]2CC(NC(=O)c2ccc(F)cc2)C3)n1 (some centres not stated),.,-,.,.,.,.
Cc1ccc(C(=O)Nc2ccc3ncccc3c2)cc1,?,-,?,11µM,-,14µM
COc1ccccc1CNc1ccnc(-c2cccnc2)n1,.,?,-,-,?,-
O=C1c2ccccc2[C@@H]2C[C@@H](O)[C@H](Nc3ccccc3)CCN12,?,-,-,.,-,.
COC(=O)c1cccc(NC(=O)C(NC(=O)c2ccccc2C)C(C)C)c1 (configuration not stated),.,-,.,.,.,.
Cc1cccc(N2CCN(C(=O)c3cc4c(=O)n(C)c5ccccc5c4n3C)CC2)c1C,-,-,16.4µM,-,?,-
Cc1ccc2nc(Nc3nc(=O)c4ccccc4n3C)nc(C)c2c1,-,.,.,1µM,.,0.79µM
CC(C)S(=O)(=O)N1CC(Oc2ccc(-c3noc(C4CCOCC4)n3)cc2)C1,.,-,.,.,.,.
Cn1nc(C(=O)OCCOc2ccccc2)c2ccccc2c1=O,.,-,.,.,.,.
CSc1ccc(-c2nnn(CC(=O)Nc3sc4c(c3C#N)CCC(C(C)(C)C)C4)n2)cc1 (configuration not stated),.,?,-,.,-,.
CC(C)(C)c1ccc(-n2ncc3c2CCCC3NC(=O)CN2CCCCC2=O)cc1 (configuration not stated),-,-,?,?,16µM,-
O=C(NCc1ccccc1)C(c1cccc2ccccc12)n1c(=O)c(-c2cc3ccccc3[nH]2)nc2ccccc21 (configuration not stated),.,-,?,.,15µM,.
Cc1csc(NC(=O)c2cc3c(s2)CCCC3)n1,?,?,11.6µM,?,?,-
Cc1cc(C(=O)N2CCCC(CCc3c(F)cccc3F)C2)no1 (configuration not stated),.,-,.,.,.,.
COc1ccc(C2=CC(c3c(C)nn(-c4ccccc4)c3Cl)n3nnnc3N2)cc1OC (configuration not stated),?,-,14.6µM,-,?,-
COc1ccc(C(=O)N2CCCC(CN3CCOCC3)CC2)cc1 (configuration not stated),.,-,.,.,.,.
CCc1nc2c(OCC=C(C)C)cccn2c1N(C)C(=O)c1ccccc1F,.,-,0.82µM,.,0.73µM,.
Cc1cccc(-c2noc(CCCC(=O)Nc3ccc(C(N)=O)cc3)n2)c1,-,-,-,11µM,-,16µM
Cc1ccc2cc(CN(Cc3cccs3)Cc3nnnn3CC3CCCO3)c(=O)[nH]c2c1C (configuration not stated),?,-,18µM,-,?,?
Cn1c(-c2ccc([N+](=O)[O-])cc2)nc2ccccc21,?,-,-,-[10 µM],-,?
OC1C(O)C(O)C(O)C(O)C1O (configuration not stated),-,-,?,-,15µM!,-
Nc1nc(-c2ccccc2)c(N=Nc2cccc3ccccc23)s1,-,-,16µM,?,23µM,-
Cc1ccccc1-n1ncc2c1CC(C)(C)CC2NC(=O)CCC(F)(F)F (configuration not stated),-,-,?,-,-,-
Cc1[nH]nc2c1C(c1ccsc1C)C(C#N)=C(N)O2 (configuration not stated),?,-,-,-,?,?
SMILES,ELG1 repair inh,12-LOX inh,TDP1 cell noCPT,Gal4-VP16 FLuc,TDP1 cell CPT,RORg inh
Cc1ccc(NC(=O)[C@@H]2CCCN2S(=O)(=O)c2ccc(Cl)cc2)cc1,-,-,?,.,21µM,.
CC1CCCN(S(=O)(=O)c2ccc(C(=O)Nc3nnc(-c4ccco4)o3)cc2)C1 (configuration not stated),?,-,7.3µM,0.5µM,8.2µM,1.1µM
O=C(Cn1ccccc1=O)Nc1ccc(Br)cc1F,.,-,.,.,.,.
Cc1ccc(CNC(=O)C2CCN(S(=O)(=O)c3ccc4c(c3)CC(C)N4C(=O)C3CCC3)CC2)o1 (configuration not stated),-,-,29µM,-,?,-
Cc1ccc(S(=O)(=O)N(C)c2ccc(OCC(=O)Nc3ccc(S(C)(=O)=O)cc3)cc2)cc1,.,-,16µM,.,18µM,.
CS(=O)(=O)Nc1ccc(/C=C/C(=O)O)cc1,.,-,.,.,.,.
COc1ccc(-c2csc(NC(=O)c3nn(C)c(=O)c4ccccc34)n2)cc1,.,-,.,.,.,.
Cc1cnc(C(=O)N2CCC3(CC2)NCCc2c3[nH]c3ccccc23)cn1,.,-,.,.,.,.
CCOc1ccc(-c2ccc(/C=C3/C(=N)N4C(C)=CSC4=NC3=O)o2)c([N+](=O)[O-])c1,26µM,-,-,?,?,-
CC(=O)Nc1nc2ccccc2n1CCN(C)C,-,-,-,?,-,?
CSc1nc2sc3c(c2c(=O)n1-c1ccccc1)CCC(C(C)(C)C)C3 (configuration not stated),.,-,0.92µM,.,?,.
CCOc1ccccc1NC(=O)C(=O)Nc1ccc2nc3n(c(=O)c2c1)CCCCC3,.,-,18µM,.,23µM,.
O=C(NC(=S)N1CCOCC1)c1cn(-c2ccccc2)nc1-c1ccccc1,18.3µM,?,?,.,?,.
CC(=O)n1cc([C@H]2C=C(C(=O)Nc3ccccc3)O[C@@H](OCc3ccc(CO)cc3)C2)c2ccccc21,9.2µM,.,9.2µM,-,8.2µM,-
COc1cccc(CCC(=O)NCCC2CCN(C(=O)Nc3ccc(C)c(F)c3)CC2)c1,.,-,.,.,.,.
CCCNC(=S)Nc1ccccc1,-,-,-,?,-,10µM
O=C(COc1ccccc1)N1CCOCC12CCN(Cc1ccccc1)CC2,.,-,.,.,.,.
COc1ccc2[nH]c(C)c(CCNS(=O)(=O)c3cc(F)ccc3OC)c2c1,.,?,-,.,-,.
COC(=O)C1=C(C)N(C)C(=O)N(C)C1c1ccccc1F (configuration not stated),.,-,.,.,.,.
CNC(=S)Nc1cccc(Cl)c1C,-,?,-,?,-,13µM
O=C(NC1CCCCC1)C(c1ccccc1)N1CCc2ccccc21 (configuration not stated),?,-,21µM,-,26µM,-
Cc1ccn2cc(-c3ccc(C)c(NS(=O)(=O)c4ccc(Cl)cc4)c3)nc2c1,.,-,20.6µM,.,23.1µM,.
